High-throughput results (PubChem)
The entries come from a sample that favours hits as a whole.
Dicer inh: blocks human Dicer maturation of pre-miR-21; 6% of 47,000 active; cat-ELCCA pre-miR-21 Dicer processing, chemiluminescence; hits give high values; Q9UPY3; z-score at 25 µM; in the data active = z-score above about 3, passing the limit was not always enough;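 also: higher signal means more uncleaved substrate so more Dicer inhibition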
Target sequence (Q9UPY3 whole entry, looked up): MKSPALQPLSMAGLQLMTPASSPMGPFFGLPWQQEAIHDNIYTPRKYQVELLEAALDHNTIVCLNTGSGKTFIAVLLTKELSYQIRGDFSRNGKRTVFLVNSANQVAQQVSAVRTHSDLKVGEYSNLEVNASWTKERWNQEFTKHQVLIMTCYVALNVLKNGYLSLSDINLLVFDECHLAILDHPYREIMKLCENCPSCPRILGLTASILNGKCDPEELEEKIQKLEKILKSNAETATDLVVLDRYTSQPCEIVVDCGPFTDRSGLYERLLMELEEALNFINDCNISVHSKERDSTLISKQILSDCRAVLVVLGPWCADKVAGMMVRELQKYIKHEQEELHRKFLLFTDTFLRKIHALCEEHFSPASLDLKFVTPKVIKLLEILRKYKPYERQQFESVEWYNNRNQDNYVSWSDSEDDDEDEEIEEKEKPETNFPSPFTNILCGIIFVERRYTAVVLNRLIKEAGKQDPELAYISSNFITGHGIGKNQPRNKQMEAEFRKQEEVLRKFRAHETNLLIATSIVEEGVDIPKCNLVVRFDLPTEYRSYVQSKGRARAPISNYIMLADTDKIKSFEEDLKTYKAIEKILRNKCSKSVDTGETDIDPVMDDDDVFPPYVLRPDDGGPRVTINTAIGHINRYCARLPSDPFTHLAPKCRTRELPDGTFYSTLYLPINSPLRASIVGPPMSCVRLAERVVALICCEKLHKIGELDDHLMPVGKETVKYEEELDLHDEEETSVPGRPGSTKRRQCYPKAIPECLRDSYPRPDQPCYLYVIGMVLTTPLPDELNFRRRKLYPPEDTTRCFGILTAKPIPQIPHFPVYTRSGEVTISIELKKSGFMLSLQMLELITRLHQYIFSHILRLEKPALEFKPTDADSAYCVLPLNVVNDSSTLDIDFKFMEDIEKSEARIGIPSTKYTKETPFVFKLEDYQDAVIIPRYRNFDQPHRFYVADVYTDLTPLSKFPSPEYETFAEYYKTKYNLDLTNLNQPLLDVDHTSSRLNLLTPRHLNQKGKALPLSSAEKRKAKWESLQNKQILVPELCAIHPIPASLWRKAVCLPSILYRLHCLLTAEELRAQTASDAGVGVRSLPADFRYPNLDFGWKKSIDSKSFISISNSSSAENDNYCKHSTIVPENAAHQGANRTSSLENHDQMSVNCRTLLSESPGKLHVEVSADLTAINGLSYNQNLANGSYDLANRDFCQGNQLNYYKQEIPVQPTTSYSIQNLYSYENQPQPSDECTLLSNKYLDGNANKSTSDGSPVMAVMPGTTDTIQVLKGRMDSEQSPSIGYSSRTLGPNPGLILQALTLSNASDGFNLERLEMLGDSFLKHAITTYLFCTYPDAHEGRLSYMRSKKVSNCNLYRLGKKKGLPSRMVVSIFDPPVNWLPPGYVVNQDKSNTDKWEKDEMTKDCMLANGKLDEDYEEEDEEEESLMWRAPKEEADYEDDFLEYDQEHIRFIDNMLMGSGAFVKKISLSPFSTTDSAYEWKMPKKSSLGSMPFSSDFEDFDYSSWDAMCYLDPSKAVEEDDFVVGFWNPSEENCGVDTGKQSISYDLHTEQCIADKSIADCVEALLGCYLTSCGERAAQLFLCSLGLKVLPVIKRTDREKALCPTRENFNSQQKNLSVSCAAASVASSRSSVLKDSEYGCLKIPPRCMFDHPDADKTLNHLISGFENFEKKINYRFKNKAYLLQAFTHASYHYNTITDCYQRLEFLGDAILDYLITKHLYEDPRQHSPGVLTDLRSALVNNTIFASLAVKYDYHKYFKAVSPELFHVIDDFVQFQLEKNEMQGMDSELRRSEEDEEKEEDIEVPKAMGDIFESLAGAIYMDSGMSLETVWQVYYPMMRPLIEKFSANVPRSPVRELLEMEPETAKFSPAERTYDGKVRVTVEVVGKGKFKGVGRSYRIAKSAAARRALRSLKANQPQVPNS
Hits are given with their value; i = inactive.

SMILES	Dicer inh
CC(Sc1nc2ncnc(N)c2[nH]1)C(=O)O (stereo unspecified)	i
COc1ccc(C2CC(=O)C3=C(C2)NC(C)=C(C#N)C3c2cccc(OC)c2OC)cc1 (stereo unspecified)	i
O=C(NCc1ccco1)Oc1ccccc1	i
CCc1[nH]nc2c1C(c1ccc(Cl)cc1)C(C#N)=C(N)O2 (stereo unspecified)	i
COc1cc(/C=N/NC(=O)c2ccccc2N)cc(OC)c1OC	3.33
c1cncc(-c2nc3ccccc3s2)c1	5.6
O=C1CCC(=O)N1c1nc2n(n1)C(c1ccccc1)C=C(c1ccccc1)N2 (stereo unspecified)	i
Oc1ccccc1C1=Nc2ccccc2N=C(C(F)(F)F)C1	i
Cc1ccc(S(=O)(=O)n2ccc3cc(N)ccc32)cc1	5.7
CC(C)(C)C(=O)/C(C#N)=C/c1c(Cl)cccc1Cl	i
Cc1cc(C)cc(Oc2c(C(F)(F)F)oc3c(CN(C)C)c(O)ccc3c2=O)c1	i
CC(C)N1C(=O)C(O)(CC(=O)c2ccc3c(c2)OCCO3)c2ccccc21 (stereo unspecified)	i
COCCCNC(=O)Cn1cnc2c1c(=O)n(C)c(=O)n2C	i
CSC1=N/C(=C\c2ccc([N+](=O)[O-])s2)C(=O)N1CCOc1ccc(Cl)cc1	i
Cc1c(CN2CCN(c3ccccn3)CC2)sc2ccccc12	i
CCOC(=O)C1=C(C)NC2=C(C(=O)c3ccccc32)C1c1ccccc1 (stereo unspecified)	i
COc1ccc(NC(=O)C2=Cc3cccc(OC)c3OC2)cc1	3.8
Cc1ccc(NC(=O)c2ccsc2)cc1NS(C)(=O)=O	i
Cc1cccc(C(=O)c2ccccc2C(=O)O)c1	i
Cc1cccc2[nH]c(SCc3ccccc3F)nc12	i
CC(=O)N(Cc1ccccc1)c1nc2c([nH]1)c(=O)n(C)c(=O)n2C	i
CCC12CN3CC(CC)(CN(C1)C3c1ccc(O)cc1O)C2=O (stereo unspecified)	i
CCc1ccc(NCN2C(=O)c3ccccc3C2=O)cc1	i
COc1ccc(-c2cnc(NCc3cc(Br)ccc3F)n2C)cc1	i
O=C(O)c1cc(-c2ccc(Cl)cc2)oc1C(F)(F)F	i
SMILES	Dicer inh
Cc1cc(C)n(CC(=O)Nc2ccccc2)c(=O)c1C#N	i
CCCSc1sc(C(=O)OC)c2c1C(=O)CC(C)(C)C2	i
N#Cc1cn(-c2ccccc2Cl)c(=O)[nH]c1=O	i
N#Cc1ccc(C2NC(=O)c3ccccc3N2)cc1 (stereo unspecified)	i
COC(=O)c1scc2c(SCc3ccccc3)cc(C(F)(F)F)nc12	5.03
N#Cc1c(-c2ccc(Cl)cc2)nc2n(c1=O)CCS2	i
O=C(NC1CCCCC1)N1c2ccccc2C=Cc2ccccc21	i
CCOC(=O)c1cn2nc(Oc3ccc(CC(C)=O)cc3)ccc2n1	i
CC(C)(C)c1ccc(OCc2ccc(C(=O)O)o2)cc1	i
Nc1ccc(-c2nc3ccccc3s2)cc1	i
Nc1nc2c(C(=O)N3CCOCC3)nnn2c2ccccc12	i
CSc1nnc2c(n1)OC(C1CC=C(C)CC1C)Nc1ccccc1-2 (stereo unspecified)	i
CSC1=NCC(=O)N1CCc1c[nH]c2ccccc12	i
CCSc1sc(C(=O)OC)c2c1/C(=N/O)CC(C)(C)C2	i
COc1ccc(O)c(C2=NN3C(C2)c2ccccc2OC3c2cccnc2)c1 (stereo unspecified)	i
Cn1c(=O)oc2cc(S(=O)(=O)Nc3ccc(C(=O)O)cc3)ccc21	i
COC(=O)C1CCN(C(=O)Cn2cnc3c2c(=O)n(C)c(=O)n3C)CC1	4.63
Cc1ccc(Cn2c(=O)oc3ccccc32)cc1	i
CC1=C(C(=O)OCCc2ccccc2)C(c2ccsc2)C2=C(CCCC2=O)N1 (stereo unspecified)	3.75
Cn1c(=O)n(CC(=O)O)c(=O)c2c1nc1n2CCCN1c1ccc(Br)cc1	i
O=C(Cn1c(=O)oc2cccnc21)Nc1ccccc1	i
CC[C@H](C)[C@H](NC(=O)OCC1c2ccccc2-c2ccccc21)C(=O)O	i
C=CCn1c2ccccc2c2nnc(SCC(=O)Nc3nc(C)c(C(=O)OCC)s3)nc21	4.9
Oc1sc(-c2ccccc2)cc1/C=N/c1nc(-c2ccccc2)cs1	i
CCNC(=O)C(C)NC(=O)OC(C)(C)C (stereo unspecified)	i
CCOC(=O)C1=C(C)Nc2nc3ccccc3n2C1c1sccc1C (stereo unspecified)	i
Cn1c2c(c(=O)n(C)c1=O)C(c1ccc(OC(=O)c3ccccc3)cc1)C1=C(N2)c2ccccc2C1=O (stereo unspecified)	7.1
Cc1cc(C)c2c(n1)sc1c(=O)sc(NC(=O)c3ccc(C(F)(F)F)nc3C)nc12	i
COc1ccc(S(=O)(=O)N2CCSC2c2ccccc2)cc1 (stereo unspecified)	i
COc1ccc(C2N(S(=O)(=O)c3ccc(C)cc3)CCN2S(=O)(=O)c2ccc(C)cc2)cc1	3.69
